High-throughput results deposited in PubChem by Broad Institute.
BL2 CD40 inh: CD40 pathway inhibition in BL2 cells; BL2 NF-kB luciferase reporter, CD40L-induced, 4 h; inhibition, % at 10 µM; 83,000 compounds, 0.94% hits; AID 1053188;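 active = mean inhibition of at least 50% with a set share of replicates also reaching that level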;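 note: 0% = neutral control wells and 100% = IKK inhibitor VII at 50 µM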
Starred values were filed as active, the others as inactive; [ ] = remark or other dose. Only a selection was taken, and hits are over-represented in it overall.

SMILES	BL2 CD40 inh
C/C=C/c1cnc2c(c1)C(=O)N([C@H](C)CO)C[C@@H](C)[C@H](CN(C)C(=O)C1CCOCC1)O2	-6[25 µM]
COc1ccc2c3c(n(C)c2c1)[C@H](CO)N(S(C)(=O)=O)CC31CN(CC2CCOCC2)C1	-5[25 µM]
COc1ccc(C#Cc2ccc([C@@H]3[C@H](CO)N4CCCCN(C(=O)Nc5cccc(F)c5)C[C@@H]34)cc2)cc1	68*[25 µM]
CCCNc1ccc2ncc(Br)n2n1	36
Cc1ccc(-c2c(C#N)c(N)nc3c2CCCC3)o1	5
CN(C)C(=O)c1ccc(-c2ccc([C@@H]3[C@@H](CO)N4CCCCN(C(=O)C5CC5)C[C@H]34)cc2)cc1	-2[25 µM]
C/C=C/c1ccc([C@@H]2[C@@H](CO)N3C(=O)CN(C(=O)c4ccncc4)C[C@H]23)cc1	6[25 µM]
CN(C)C(=O)c1ccc(-c2ccccc2[C@@H]2[C@@H](CO)N(C(=O)C3CCCCC3)[C@H]2C#N)cc1	1[25 µM]
CC1(C)[C@H]2CC[C@]1(C)[C@@H](OC(=O)C[N+]1(C)CCOCC1)C2	0
CCOc1ccc(-n2ccnc(SCC(=O)NCCc3ccccc3)c2=O)cc1	-3
N#C[C@H]1[C@H](c2ccc(C#Cc3ccccc3F)cc2)[C@@H](CO)N1C(=O)C1CCC1	62*
C[C@@H]1CCCCO[C@H](CN(C)S(=O)(=O)c2ccc(F)cc2)[C@@H](C)CN([C@@H](C)CO)C(=O)c2cc(N(C)C)ccc2O1	4[25 µM]
O=C(Cc1ccccc1)N1CC[C@@H]2[C@H]1c1cc(C#Cc3cccc(F)c3)ccc1N[C@@H]2CO	82*[25 µM]
C[C@H]1CCCCO[C@H](CN(C)Cc2ccc(C(F)(F)F)cc2)[C@@H](C)CN([C@@H](C)CO)C(=O)c2cc(NC(=O)Nc3cccc4ccccc34)ccc2O1	53*[25 µM]
C[C@H](CO)N1C[C@H](C)[C@@H](CN(C)C(=O)NC2CCCC2)Oc2cc(-c3cncnc3)ccc2S1(=O)=O	-12[25 µM]
CCOc1ccc(CCNC(=O)C2CC(=O)N(Cc3ccc(C)cc3)C2)cc1OCC (stereo not drawn)	-11
C[C@H]1CN(C)C(=O)c2cc(NS(C)(=O)=O)ccc2O[C@H]1CN(C)S(C)(=O)=O	-4
C[C@@H]1CN([C@@H](C)CO)C(=O)c2ccccc2-c2ccccc2CO[C@H]1CN(C)S(C)(=O)=O	0[25 µM]
COCC#Cc1ccc([C@@H]2[C@@H](C#N)N(C(=O)Cc3ccccc3)[C@@H]2CO)cc1	-5[25 µM]
CNC[C@@H]1OCCCC[C@H](C)Oc2ccc(NC(=O)Nc3ccc(OC)cc3)cc2C(=O)N([C@@H](C)CO)C[C@@H]1C	1[25 µM]
O=C(COC(=O)c1ccccc1[N+](=O)[O-])Nc1cccnc1Cl	-35
C[C@@H]1CCCCO[C@@H](CN(C)CC2CCCCC2)[C@H](C)CN([C@H](C)CO)C(=O)c2cc(NC(=O)Nc3ccc(C(F)(F)F)cc3)ccc2O1	-8
COc1ccccc1CN(C)C[C@@H]1OCc2ccccc2-c2ccccc2C(=O)N([C@H](C)CO)C[C@@H]1C	-3[25 µM]
CC(C)OC(=O)N(C)C[C@@H]1OCc2ccccc2-c2ccccc2C(=O)N([C@H](C)CO)C[C@@H]1C	-6
C[C@@H]1CN(C)C(=O)c2cc(NS(C)(=O)=O)ccc2O[C@@H]1CN(C)S(C)(=O)=O	-3
SMILES	BL2 CD40 inh
O=C(N[C@@H]1CC[C@H](CCn2cc(C3CCCC3)nn2)O[C@H]1CO)c1cccnc1	2
O=C1CC(c2cccs2)Sc2nc3ccccc3n21 (stereo not drawn)	-108
C[C@@H]1CN([C@@H](C)CO)C(=O)c2c(c3ccccc3n2C)-c2ccccc2CO[C@H]1CN(C)C(=O)Nc1cccc(C(F)(F)F)c1	70*[25 µM]
O=C(CC1CC1)N1CC2(C1)[C@H](c1ccccc1)[C@H](CO)N2C(=O)c1ccccn1	-2[25 µM]
O=C(/C=C/c1ccccc1)COC(=O)c1ccccc1	-17
Nc1nc(N)c2cc(CNc3ccc(Cl)c(Cl)c3)ccc2n1	92*
CN(C)c1ccc(C(=O)c2ccccc2C(=O)O)cc1[N+](=O)[O-]	11
CN1c2ccc(-c3cccc(F)c3)cc2[C@H]2[C@H](CCN2C(=O)c2ccncc2)[C@H]1CO	8[25 µM]
Cc1cc(C(=O)COC(=O)c2cccn2C)c(C)n1Cc1ccco1	57*
C[C@H]1CN([C@@H](C)CO)C(=O)c2cc(NC(=O)C3CCCCC3)ccc2O[C@@H]1CN(C)Cc1ccc2c(c1)OCO2	-5[25 µM]
CC=Cc1ccc2n(c1=O)C[C@H]1[C@H](CO)[C@@H](C(=O)NCCc3ccncc3)[C@@H]2N1Cc1ccncc1 (mixture of isomers)	-2[25 µM]
Cn1cnc(CCNC(=O)C[C@H]2CC[C@@H]3[C@H](COC[C@H](O)CN3C(=O)Nc3ccc(C(F)(F)F)cc3)O2)c1	4[25 µM]
CCS(=O)(=O)NCC[C@@H]1CC[C@@H](NC(=O)Nc2cc(Cl)cc(Cl)c2)[C@H](CO)O1	-10[25 µM]
O=C(C[C@H]1CC[C@@H]2NC[C@@H](O)COC[C@H]2O1)Nc1ccc(-c2ccccc2)cc1	-9[25 µM]
Nc1ncnc(Sc2ncccn2)c1[N+](=O)[O-]	84*
O=C1NCCOCc2cnnn2CC[C@H]1Cc1ccc(F)cc1	-4[25 µM]
COc1ccc([C@@H]2C/C=C\C[C@H](c3ccc(F)cc3)NC(=O)CCC(=O)N2)c(OC)c1	4[25 µM]
C[C@H](CO)N1C[C@H](C)[C@H](CN(C)Cc2ccccc2C(F)(F)F)OCc2ccccc2-c2ccccc2C1=O	45[25 µM]
Nc1ccc2nc(Cc3ccccc3)[nH]c2c1	1
Cc1ccc(S(=O)(=O)N2CCC(N3CCC(C)CC3)CC2)cc1	6
